Results: PubChem BioAssay (NCATS)
Where “and” joins values, the source holds several entries; their conditions need not be identical. Equal entries are not always repeated. Inconclusive results are not listed. Calls of active or inactive are those of the source. Calls come from the whole dose curve; as a rule, active = well fitted curve in the direction sought with a large enough effect; inconclusive = small, poorly fitted or top-dose-only effect, or another doubt; inactive = no such curve, though single readings can be large; an effect the other way counts as inactive or inconclusive. Where a SMILES comes first, the peptide text is derived from it. [ ]: non-standard residue; d: D form. Hyp = O=C(O)[CH]1C[CH](O)CN1; Phe(ol) = N[CH](CO)Cc1ccccc1; Iva = CC[C](C)(N)C(=O)O; Aib = CC(C)(N)C(=O)O

Assays:
[1] = Primary qHTS for inhibitors of nuclear receptor binding SET domain protein 2 (NSD2) in an isogenic RCH-ACV NSD2 p.E1099K mutant (9B) (AID 1645876)
[2] = Primary qHTS for inhibitors of nuclear receptor binding SET domain protein 2 (NSD2) in an RCH-ACV wild type WT cells (2C) (AID 1645877)
% is set by controls: 0 for no effect and ±100 for the full control effect; potency is the fitted concentration of half-maximal effect.
Note: nearly all actives have a fitted effect of over 70% in size.

Compound | Potency [1] | Potency [2] | activity change, negative = viability loss [1] | activity change, negative = cell killing [2]
C=C(C)C(=O)O[C@H]1[C@H]2C(=C)C(=O)O[C@@H]2/C=C(\CO)CC/C=C(/C=O)[C@@H]1O | 12.7 µM (active) | 4.5 µM (active) |  | 
CC1OC(=O)C[C@@H]2C(C(=O)O)=CO[C@@H](O[C@H]3O[C@H](CO)[C@@H](O)[C@H](O)[C@H]3O)[C@H]12 (some centres not stated) | inactive | inactive |  | 
O=c1[nH]cnc2c([C@@H]3N[C@H](CO)[C@@H](O)[C@H]3O)c[nH]c12 | inactive | inactive |  | 
CC(=O)O[C@@H]1CC[C@@]2(C)[C@H](CC[C@@H]3[C@@H]2C[C@H](OC(C)=O)[C@]2(C)[C@@H](C(C)=O)CC[C@@H]32)C1 | 23 µM (active) | 23 µM (active) |  | 
CC1CC(=O)C2=C(C1)C1OC1C1(O)C2C(=O)c2cccc(O)c2C1O (configuration not stated) | inactive | inactive |  | 
CCC(C)(NC(=O)C(CCC(N)=O)NC(=O)C1CC(O)CN1C(=O)C(C)(C)NC(=O)C(C)(C)NC(=O)C(CC(C)C)NC(=O)CNC(=O)C(NC(=O)C(C)(C)NC(=O)C(C)(C)NC(=O)C(C)(C)NC(=O)C(Cc1ccccc1)NC(C)=O)C(C)C)C(=O)N1CC(O)CC1C(=O)NC(C)(C)C(=O)NC(CO)Cc1ccccc1 (configuration not stated) (Ac-F[Aib][Aib][Aib]VGL[Aib][Aib][Hyp]Q[Iva][Hyp][Aib][Phe(ol)]; configuration not given here) |  |  | -11.4% [at 9.23 µM] (inactive) | -29.8% [at 9.23 µM] (inactive)
COc1cc(O)c2c(c1)C1OC1C[C@H](O)[C@H](O)C(=O)/C=C\C[C@H](C)OC2=O (some centres not stated) | 3.25 µM (active) | 2.05 µM (active) |  | 
C=C1C(=O)OC2CC(C)C(CCC(C)=O)=CCC12 (configuration not stated) | 18.3 µM (active) | 12.9 µM (active) |  | 
COC(=O)CC[C@@H](C)C1CCC2C3CCC4C[C@H](OC(C)=O)CCC4(C)C3C[C@H](O)C21C (some centres not stated) | inactive | inactive |  | 
C=C1C(=O)O[C@@H]2/C=C(\C)CC/C=C(/C=O)[C@H](OC)[C@@H](OC(=O)C(C)C)[C@@H]12 | 8.01 µM (active) | 3.19 µM (active) |  | 
C=C1C(=O)O[C@@H]2C[C@H](C)[C@@H]3CC(=O)[C@H](O)[C@@]3(C)C[C@H]12 | 20.5 µM (active) | 10.3 µM (active) |  | 
C=C(C)C(=O)O[C@H]1[C@H]2C(=C)C(=O)O[C@@H]2C[C@@H](C)[C@@H]2O[C@@H]2C(=O)[C@](C)(O)[C@@H]1OC(=O)C(=C)C | 1.78 µM (active) | 1.26 µM (active) |  | 
CN1C(=O)c2sccc2N(C)c2nc(Nc3ccc(S(N)(=O)=O)cc3)ncc21 | 1.05 µM (active) | 0.59 µM (active) |  | 
C=C1CO[C@@]2(O[C@H]3CC4C5CC=C6C[C@@H](O)C[C@@H](O[C@@H]7OC[C@H](O)[C@H](O[C@@H]8OC[C@@H](O)[C@H](O)[C@H]8O)[C@H]7O[C@@H]7O[C@@H](C)[C@H](OC(C)=O)[C@@H](OC(C)=O)[C@H]7OC(C)=O)[C@]6(C)C5CC[C@]4(C)[C@@H]3[C@@H]2C)[C@@H](O)[C@H]1OC1OC(C)C(O)C(O)C1O (some centres not stated) | 2.18 µM (active) | 2.18 µM (active) |  | 
CC(C)(C)NC(=O)[C@H]1CC[C@H]2[C@@H]3CC[C@H]4NC(=O)CC[C@]4(C)[C@H]3CC[C@]12C | inactive | inactive |  | 
Cc1nc(-c2cn3c(n2)-c2ccc(-c4cnn(C(C)(C)C(N)=O)c4)cc2OCC3)n(C(C)C)n1 | 7.3 nM (active) and 18.6 nM (active) | 5.8 nM (active) and 33.2 nM (active) |  | 
C=C1CC[C@@H](O)[C@]2(C)C[C@H]3OC(=O)C(=C)[C@H]3CC12 (some centres not stated) | 16.3 µM (active) | 12.9 µM (active) |  | 
CC(C)NCCCn1c(Sc2cc3c(cc2I)OCO3)nc2c(N)ncnc21 | 0.365 µM (active) | 0.325 µM (active) |  | 
C=C1CC2OC(=O)C(COC)C2C(OC(=O)/C(C)=C\C)CC2(C)OC1=CC2=O (configuration not stated) | 3.58 µM (active) | 2.26 µM (active) |  | 
C=CS(=O)(=O)NC1CCN(C(=O)CNc2cc(I)c(Cl)cc2OC)CC1 | 4.59 µM (active) | 3.25 µM (active) |  | 
Cc1ccc(NC(=O)c2ccc(CN3CCNCC3)cc2)cc1Nc1nccc(-c2cccnc2)n1 | 16.3 µM (active) and 14.8 µM (active) | 18.3 µM (active) and 14.8 µM (active) |  | 
CC(=O)O[C@@H]1C[C@@]23C[C@@]24CC[C@H](O[C@@H]2OC[C@H](O)[C@H](O)[C@H]2O)C(C)(C)[C@@H]4CC[C@H]3[C@]2(C)[C@@H](O)C34O[C@H](C[C@@H](C)[C@@H]3[C@@]12C)[C@@H](C(C)(C)O)O4 | inactive | inactive |  | 
CC(C)=CCC[C@](C)(O[C@@H]1O[C@H](CO[C@@H]2OC[C@@H](O)[C@H](O)[C@H]2O)[C@@H](O)[C@H](O)[C@H]1O)[C@H]1CC[C@]2(C)[C@@H]1[C@H](O)C[C@@H]1[C@@]3(C)CC[C@H](O[C@@H]4O[C@H](CO)[C@@H](O)[C@H](O)[C@H]4O)C(C)(C)[C@@H]3CC[C@]12C | inactive | inactive |  | 
Cc1c(F)ccc(C(=O)Nc2cc([N+](=O)[O-])ccc2N2CCN(C)CC2)c1Cl | inactive | inactive |  | 
C=C(C=O)[C@]1(O)C[C@@]2(C)C(=CC1=O)C=C[C@H](OC(=O)/C=C/C=C/[C@H](C)CC)[C@@H]2C | 3.17 µM (active) | 1.59 µM (active) |  | 
CC(=O)O[C@H]1CC(C)(C)CC2[C@]13CO[C@@]21CCC2[C@@]4(C)CC[C@H](O[C@@H]5OC[C@H](O[C@@H]6O[C@H](CO)[C@@H](O)[C@H](O)[C@H]6O[C@@H]6OC[C@@H](O[C@@H]7O[C@H](CO)[C@@H](O)[C@H](O)[C@H]7O)[C@H](O)[C@H]6O)[C@H](O)[C@H]5O[C@@H]5O[C@H](CO)[C@@H](O)[C@H](O)[C@H]5O)[C@@](C)(CO)C4CC[C@@]2(C)[C@]1(C)C[C@H]3O (some centres not stated) | 1.09 µM (active) | 2.18 µM (active) |  | 
